The panel holds about 83,000 compounds, 20% with a hit somewhere; the sample as a whole holds those more often.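 Cell lines were cultured in 96-well plates, exposed to a single compound concentration, and assessed for percent growth 48 hours later.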 Unmarked numbers belong to inactive results. The source made the active and inactive calls. Rule for the calls: active = growth percent below 10; inactive = the rest.
Assays:
Assay in all cases: NCI-60 one-dose screen, 48 h (100 = growth as untreated, 0 = no growth, -100 = all killed)
Settings in all cases: 10 µM unless noted
T-47D breast = tested on: T-47D breast
BT-549 breast = tested on: BT-549 breast
MDA-MB-435 melanoma = tested on: MDA-MB-435 melanoma
SW-620 colon = tested on: SW-620 colon
MCF7 breast = tested on: MCF7 breast
HCT-116 colon = tested on: HCT-116 colon
HCC-2998 colon = tested on: HCC-2998 colon
KM12 colon = tested on: KM12 colon

Compound | growth (T-47D breast) | growth (BT-549 breast) | growth (MDA-MB-435 melanoma) | growth (SW-620 colon) | growth (MCF7 breast) | growth (HCT-116 colon) | growth (HCC-2998 colon) | growth (KM12 colon)
Cc1ccccc1NC(=O)c1sc2nc(C)c(C(=O)/C=C/c3ccccc3)cc2c1N | 32% | 21.5% | -22.7% (active) | -10.5% (active) | 9.97% (active) | 10.1% | -36.9% (active) | 9.57% (active)
O=C(c1ccccc1)C1C(=O)N2C(=S)N(c3ccccc3)C(=O)C2C1c1ccc(Cl)cc1 (stereo not given) | 83.1% | 88.6% | 105% | 102% | 65.2% | 96.6% | 94.8% | 104%
COc1cc(-c2nc(SCCC(C)C)nc(Nc3ccccc3Cl)c2C#N)cc(OC)c1OC | 81.5% | 88.4% | 96.6% | 102% | 85.7% | 89.3% | 109% | 96.3%
COc1ccc(-c2nn(-c3ccccc3)cc2/C=C2/SC(=S)N(C)C2=O)cc1 | 35.1% | 102% | 84.9% | 66.8% | 75.3% | 31% | 98.9% | 98.4%
Oc1ccc(CN2CCC(N3CCCCC3)CC2)c2cccnc12 | 15% | 38.9% | 18.7% | 30.2% | 11.8% | 18.9% | 32.2% | 30.8%
C#Cc1cccc(Nc2ncnc3ccc(-c4cnc(N)nc4)cc23)c1 | 5.19% (active) | 28.9% | 43.2% | 60.9% | 15.7% | 47.9% | 64.7% | 68.6%
O=C1c2ccc3c4ccc5c6c(ccc(c7ccc(c2c37)C(=O)N1CCC[P+](c1ccccc1)(c1ccccc1)c1ccccc1)c64)C(=O)N(CCC[P+](c1ccccc1)(c1ccccc1)c1ccccc1)C5=O | 41.1% | 74% | 0.931% (active) | 24.5% | 37.1% | 46% | 25.5% | 10.5%
O=C(Nc1cc(Cl)ccc1O)c1ccc(Nc2ccnc(C(F)(F)F)c2)cc1 | 4.61% (active) | 34.5% | 51.9% | 40.2% | 22.3% | 16% | 35.1% | 22.4%
OB(O)c1cccc(-c2nc3ccc4[nH]ncc4c3c3c2CCCC3)c1 | 66.6% | 35.5% | 45.3% | 29.9% | 70.1% | 25% | 77.3% | 36.1%
CCOC(=O)Cn1c(O)c(N=Nc2ccc(S(N)(=O)=O)cc2)c2cc(Br)ccc21 | 78.1% | 119% | 92% | 62.7% | 84% | 13.9% | 95.5% | 70.7%
COc1cc(CNC(=O)CCCC/C=C/C(C)C)ccc1OCc1nnc(Nc2ccc([N+](=O)[O-])cc2)o1 | 48.6% | 108% | 71.9% | 67.3% | 55.2% | 24.6% | 83.6% | 71.6%
CN(C)Cc1ccc(NC(=O)c2cncc(C#Cc3cnc(N)c4ncccc34)c2)cc1F | 105% | 132% | -89.3% (active) | 96.9% | -46% (active) | 81.4% | 91% | -83.3% (active)
Cc1cc2c(O)c(-c3cc(Cl)ccc3Cl)c3sc(=O)oc3c2cc1C | 32.4% | 81.7% | 47.3% | 57.8% | 60.9% | 36.2% | 102% | 59.1%
Clc1ccc(CNc2c3ccccc3nc3ccccc23)cc1 | 43.4% | 70.9% | 60.7% | 31% | 16% | 15.7% | -10.2% (active) | 35.6%
O=C(Nc1ccc(-c2nc(N3CCOCC3)c3cccn3n2)cc1)Nc1cccnc1 | -24.8% (active) | -10.2% (active) | 3.87% (active) | 8.71% (active) | 4.54% (active) | 4.12% (active) | 12.9% | 9.01% (active)
C=C1C(=O)O[C@H]2[C@H]1CC/C(COC(=O)NCc1cc[nH]c1)=C\CC[C@@]1(C)O[C@@H]21 | 69.5% | 55.6% | 34.2% | 21.6% | 34.8% | 36.1% | 95% | 78.2%
CC1Cc2c(Cl)ncnc2N(C)c2ccc(F)cc21 (stereo not given) | 92.5% | 108% | 102% | 106% | 97.9% | 87.5% | 103% | 99.9%
C#CCOc1ccc2ncnc(Nc3cccc(NC(=O)C=C)c3)c2c1 | 70.6% | 46.6% | 69.1% | 90.3% | 60.5% | 74.4% | 90.8% | 83.5%
O=C(CI)NC1Oc2ccccc2-c2oc(=O)c(-c3ccccc3)cc21 (stereo not given) | -42.4% (active) | -55.7% (active) | 17.9% | -48.3% (active) | -53.3% (active) | -37.5% (active) | 78.2% | 2.37% (active)
COc1cc2c(c(OC)c1OC)-c1ccc(OC)c(=O)cc1[C@@H](NC(=O)CCl)CC2 | 73.7% | -48.8% (active) | 8% (active) | 21.3% | 18.1% | -39.3% (active) | 5.69% (active) | -10.3% (active)
N#CC1=C(N)Oc2c(sc3c(Br)cccc23)C1c1ccc(F)cc1 (stereo not given) | 50% | 25.3% | -10.3% (active) | 32.2% | 12.1% | 11.9% | 23.5% | 23.1%
CN1CCN(Cc2ccc3c(NNC(=O)c4ccccc4)nc4cc(F)ccc4n23)CC1 | 24.7% | 49% | 28.1% | 25.3% | 13.9% | 27% | 32.1% | 20%
CN(C)CCCC1(c2ccc(F)cc2)OCc2cc(-c3cccc4[nH]ccc34)ccc21 (stereo not given) | -39.2% (active) | 73.8% | -42.1% (active) | -24.6% (active) | -24.1% (active) | -64% (active) | -30.6% (active) | 10.3%
N=C(N)c1ccc(-c2ccc(-c3ccc(Cl)cc3)s2)nc1 | 56.4% | 98% | -15% (active) | -83.5% (active) | -73.3% (active) | -82.3% (active) | -78.2% (active) | -74.8% (active)
C=CCn1c(SCC(=O)Nc2ccc(C(=O)/C=C/c3cc4cc(OC)ccc4nc3Cl)cc2)nnc1-c1ccc(Br)cc1 | 77.7% | 79.3% | 91.1% | 92% | 29.6% | -44% (active) | 95.1% | 84.7%
COc1ccc(-c2nc(SCC(C)C)nc(N/N=C\c3ccc(F)cc3)c2C#N)cc1 | 80.7% | 89.9% | 92.5% | 67.9% | 81.2% | 60% | 104% | 97.4%
COc1cccc(/C=C/C(=O)c2cc3c(N)c(C(=O)Nc4ccccc4)sc3nc2C)c1 | 33% | 30.3% | -6.91% (active) | 0.132% (active) | 7.88% (active) | 14.9% | -37% (active) | 17.6%
CC[C@]12C=CCN3CC[C@@]4(c5cc(NC(=O)CCC(=O)OCc6cn(Cc7ccc(F)cc7)nn6)c(OC)cc5N(C)[C@H]4[C@@](O)(C(=O)OC)[C@@H]1OC(C)=O)[C@@H]32 | 102% | 108% | 101% | 104% | 96.4% | 96.3% | 106% | 103%
COc1ccc(-c2cn(-c3cc(OC)c(OC)c(OC)c3)c(=O)n2C(C)=O)cc1 | 73.9% | 83.5% | 79.4% | 96.2% | 89% | 85% | 84.3% | 93.3%
Cc1ccc(/C=C2\CN(C(=O)OC(C)(C)C)C/C(=C\c3ccc(C)cc3)C2=O)cc1 | 61.1% | 99.9% | -44.4% (active) | 5.21% (active) | 15.7% | -44.4% (active) | 29.5% | -16% (active)
